# Among all 310,000 compounds or so, about 14,000 (4.5%) showed an effect of 50% or more. Effects have a minus sign here. This excerpt belongs to a sample that is enriched for strong results.
# Molecular target: human ether-à-go-go-related gene (hERG) potassium channel (human, UniProt Q12809)
# Test: primary screen, population patch clamp on CHO cells stably expressing hERG; higher = less effect of the substance
# 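Further: peak tail current of the secondary pulse compared with the same well before compound.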
# human ether-à-go-go-related gene (hERG) potassium channel, sequence (Q12809 whole entry, looked up): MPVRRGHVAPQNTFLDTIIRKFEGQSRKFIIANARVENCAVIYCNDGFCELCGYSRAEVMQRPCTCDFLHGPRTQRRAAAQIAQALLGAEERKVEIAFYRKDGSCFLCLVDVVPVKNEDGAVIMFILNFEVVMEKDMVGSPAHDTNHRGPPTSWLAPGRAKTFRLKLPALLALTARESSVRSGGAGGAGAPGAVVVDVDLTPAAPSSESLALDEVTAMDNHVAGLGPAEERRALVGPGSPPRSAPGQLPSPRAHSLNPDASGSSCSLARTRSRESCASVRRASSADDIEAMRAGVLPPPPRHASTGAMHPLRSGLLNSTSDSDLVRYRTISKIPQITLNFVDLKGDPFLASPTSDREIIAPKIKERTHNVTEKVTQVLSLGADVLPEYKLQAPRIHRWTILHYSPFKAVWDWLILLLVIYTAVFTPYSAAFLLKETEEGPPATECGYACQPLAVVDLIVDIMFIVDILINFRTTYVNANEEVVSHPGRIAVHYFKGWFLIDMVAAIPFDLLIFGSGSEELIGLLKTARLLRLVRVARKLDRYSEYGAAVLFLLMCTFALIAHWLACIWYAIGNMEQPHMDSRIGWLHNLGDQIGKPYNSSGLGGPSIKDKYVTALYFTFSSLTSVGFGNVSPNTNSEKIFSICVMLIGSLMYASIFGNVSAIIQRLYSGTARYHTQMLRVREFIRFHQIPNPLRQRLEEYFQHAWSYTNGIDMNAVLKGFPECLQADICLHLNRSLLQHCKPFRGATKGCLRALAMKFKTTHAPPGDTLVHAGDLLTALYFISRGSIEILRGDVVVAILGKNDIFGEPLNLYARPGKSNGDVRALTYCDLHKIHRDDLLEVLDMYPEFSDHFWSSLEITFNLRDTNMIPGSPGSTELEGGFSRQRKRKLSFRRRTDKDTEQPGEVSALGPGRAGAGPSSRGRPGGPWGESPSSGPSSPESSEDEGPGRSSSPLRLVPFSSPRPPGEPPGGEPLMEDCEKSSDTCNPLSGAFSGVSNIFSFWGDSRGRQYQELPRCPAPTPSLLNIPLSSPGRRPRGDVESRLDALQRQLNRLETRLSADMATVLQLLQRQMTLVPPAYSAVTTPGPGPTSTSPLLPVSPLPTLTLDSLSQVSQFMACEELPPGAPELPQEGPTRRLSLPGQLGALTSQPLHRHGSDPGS
row,SMILES,"hERG current change (%, negative = inhibition) at 10uM"
1,Cc1ccc(C)c(NC(=O)c2cc3c([nH]c4ccccc43)c(C)n2)c1,5.7%
2,c1ccc2nc3c(nc2c1)CCCC3,17.2%
3,COc1ccc(N2CCN(C(=O)Cn3cnc4sc(C)c(S(=O)(=O)N5CCOCC5)c4c3=O)CC2)cc1,-20.7%
4,CCc1ccc(C(=O)c2cncc(Br)c2)cc1,-18.3%
5,Cc1ccc(-c2cc(C(=O)NCCc3ccccn3)c3ccccc3n2)c(C)c1,-51.1%
6,O=c1c2cc(NC(=S)N3CCC(N4CCCCC4)CC3)ccc2nc2n1CCCCC2,-3.94%
7,CCOC(=O)C1(CCc2ccccc2)CCN(Cc2cccc3cnccc23)CC1,-69.6%
8,COc1ccc(CN2CCCC(C(=O)N3CCCCC3)C2)c(OC)c1.O=C(O)C(=O)O (stereo not drawn),-26.7%
9,Cc1ccc(S(=O)(=O)CCC(=O)Nc2ccc3nc(C)sc3c2)cc1,3.75%
10,Cn1c(CCN2CCCCC2)nc2cc([N+](=O)[O-])ccc21,-70.2%
11,CCOC(=O)c1c(-c2ccccc2)oc2ccc(OC)cc12,1.46%
12,COc1ccc(CN2C(=O)c3ccccc3C2=O)cc1C(=O)N(C)CC(=O)Nc1c(C)cccc1C,-16.7%
13,CC1Sc2ccc(S(=O)(=O)NCCc3ccccc3)cc2NC1=O (stereo not drawn),12.5%
14,CC1(C)CC(=O)C=C(Nc2cc(-c3ccccc3)[nH]n2)C1,-11.2%
15,Cc1c(N(C)C(=O)C23CC4CC(CC(C4)C2)C3)c(=O)n(-c2ccccc2)n1C,-1.09%
16,Cc1noc(C)c1C(=O)NCCc1ccc(S(N)(=O)=O)cc1,-23.7%
17,Cn1c2ccccc2c2ncn(Cc3ccc(F)cc3)c(=O)c21,8%
18,COc1cc(CN2CCN(C(c3ccccc3)c3ccccc3)CC2)cc(OC)c1OC.O=C(O)C(=O)O,-17.2%
19,COc1ccc(C2c3ccc4ccccc4c3Oc3ncn(CCO)c(=N)c32)cc1 (stereo not drawn),-74.2%
20,Cc1cc(C)nc(/N=C(\N)Nc2ccc3c(c2)OCCO3)n1,6.67%
21,O=C(O)CCCN1C(=O)c2ccc(Oc3cccc([N+](=O)[O-])c3)cc2C1=O,17.6%

row,SMILES,"hERG current change (%, negative = inhibition) at 10uM"
1,CCCN(CC1CC1)C(=O)COC(=O)c1oc2ccc(OCC)cc2c1C,-27.8%
2,Cc1cccc(C)c1-n1nnnc1C(C)(C)N1CCN(N=O)CC1,14.7%
3,CSc1ncc(Cl)c(C(=O)Nc2ccccc2C)n1,6.48%
4,CCOc1ccc2oc(=O)cc(CN3CCN(C(=O)c4ccco4)CC3)c2c1,-69.4%
5,CC1=C(C#N)C(NC(=O)C2CC2)(C(F)(F)F)C(=O)N1 (stereo not drawn),-2.06%
6,c1ccc(-c2csc3nnc(SCc4ccc5c(c4)OCCO5)n23)cc1,-3.29%
7,Cc1cc(SCC(=O)OCC(=O)N2CCN(C(=O)c3ccco3)CC2)c(C)cc1Br,-50.2%
8,Cl.NC(N)=NC(=O)c1nc(Cl)c(N)nc1N.O,-0.314%
9,CC(C)(C)c1ccc(NC(=O)N2CCN(c3ccc([N+](=O)[O-])cn3)CC2)cc1,-9.81%
10,CN(C)S(=O)(=O)c1ccc(NC(=O)c2ccc(Br)o2)cc1,-9.84%
11,O=c1[nH][nH]c(C(F)(F)F)c1C=NCc1ccc(Cl)cc1,-1.88%
12,CCOc1ccc2oc(C(=O)OCC(=O)NC3CCCC3)c(C)c2c1,11.1%
13,COc1ccccc1-c1nnc(SCC(=O)NC2CCS(=O)(=O)C2)n1CCc1ccccc1 (stereo not drawn),8.05%
14,Brc1cccc(-c2nnc3sc(CN4CCCCC4)cn23)c1,-11%
15,COc1ccc(CN(C)CC(=O)NC(C)c2ccccc2)c(OC)c1 (stereo not drawn),-13.8%
16,CC1CCCN(C(=O)C2CCN(Cc3ccc4c(c3)OCO4)CC2)C1.O=C(O)C(=O)O (stereo not drawn),-0.604%
17,N#Cc1ccc(OCC(=O)N2CCN(S(=O)(=O)c3cccc(Cl)c3)CC2)cc1,-71.4%
18,COC(=O)c1[nH]c2ccc(C)cc2c1NC(=O)NC1CCCCC1,8.55%
19,CCOC(=O)c1cc2c(=O)n3ccccc3nc2n(CCCOC)c1=NC(=O)c1cccnc1,-68%
20,CC(C)CNC(=O)C(=O)NC1CCCC1,11.7%
21,CN(C)C(=O)c1cn(-c2ccccc2)nc1-c1cc2ccccc2o1,-10.3%

row,SMILES,"hERG current change (%, negative = inhibition) at 10uM"
1,CC(C)=CCCC1=CCC2C(=O)NNC(=O)C2C1 (stereo not drawn),9.53%
2,CCCCCCCN1CCN=C1Nc1ccccc1,-58%
3,COc1cc(/C=N/NC(=O)c2ccncc2)ccc1OCCN1CCCCC1,-3.37%
4,Cc1cc(NCCCn2ccnc2)n2nc(-c3ccc(Cl)cc3)cc2n1,-74.6%
5,Cc1ccc(CNC(=O)C2CC3Cn4c(nc5cc(Cl)c(Cl)cc54)C3N2C)o1 (stereo not drawn),-58.5%
6,CCN(CC)C(=O)/C(=C\c1ccc2c(c1)OCO2)NC(=O)c1ccc(Br)cc1,-63.5%
7,COc1cc2c(cc1OC)-c1c(OC)c(OC)cc3ccnc(c13)C2=O,-30.7%
8,CC(=O)c1cccc(OCC(O)CN2CC=C(c3ccccc3)CC2)c1.O=C(O)C(=O)O (stereo not drawn),-68.9%
9,Clc1ccc(OCCN2CCCCC2)cc1Cl.O=C(O)C(=O)O,-42.1%
10,CC(Sc1nc2cc([N+](=O)[O-])ccc2n1-c1cccc(C(F)(F)F)c1)C(=O)NC(N)=O (stereo not drawn),13.6%
11,COCCNC(=O)c1ccc(CS(=O)(=O)c2c(Cl)cccc2Cl)o1,0.994%
12,O=C(N/N=C/c1ccco1)c1cc([N+](=O)[O-])cc([N+](=O)[O-])c1,6.85%
13,COc1cc(C2NC(=O)NC(C)=C2C(=O)OCC2CCCO2)cc(OC)c1OC (stereo not drawn),18.8%
14,CCN(CC(=O)Nc1cc(C)on1)CC(=O)Nc1ccccc1C(F)(F)F,13.7%
15,COc1ccccc1N1CCN(CCN(C(=O)c2ccc(F)cc2)c2ccccn2)CC1.Cl,-78.8%
16,Cc1sc2nc(CSc3ccccc3)nc(N3CCC(C(N)=O)CC3)c2c1C,-8.46%
17,O=C(c1cccnc1)N1CCN(S(=O)(=O)c2ccc(S(=O)(=O)N3CCCC3)cc2)CC1,9.65%
18,COc1ccc(/C=N/Nc2nncc3ccccc23)c(OC)c1,10.7%
19,CNc1c(NS(=O)(=O)c2ccc(F)c(Cl)c2)c(=O)oc2ccccc12,3.54%
20,COc1cc(C(NC=O)C(=O)Nc2c(C)cccc2C)ccc1O (stereo not drawn),15.1%
21,S=C(NCc1ccc(Cl)cc1)NC1CCN(Cc2ccccc2)CC1,-41.8%

row,SMILES,"hERG current change (%, negative = inhibition) at 10uM"
1,Cc1ccc(-n2c(O)c(C=NC3CCS(=O)(=O)C3)c3ccccc3c2=O)cc1 (stereo not drawn),-3.54%
2,COc1ccc(NS(=O)(=O)c2ccc(OCC(=O)N3CCOCC3)cc2)cc1Cl,8.46%
3,Cn1c(=O)cc(OCC(=O)NCCCN2CCN(c3cccc(Cl)c3)CC2)c2ccccc21,-50.8%
4,C=CCc1cccc(/C=N/NC(=O)COc2ccc(-n3cnnn3)cc2)c1O,11.3%
5,Cc1ccc(Cn2c(Cc3ccccc3)nc3ccccc32)cc1,-10.1%
6,CC(C)CCNc1cc(=O)n(C)c(=O)n1C,4.5%
7,O=C(CCCC1=NS(=O)(=O)c2ccccc2N1)N1CCN(c2ccc([N+](=O)[O-])cc2)CC1,-1.34%
8,Cc1ccc(C(C)(C)C)c(OCCCCN2CCCC2)c1,-19.9%
9,O=C(CN(C(=O)c1csnn1)c1ccc(F)cc1)NCCc1ccccc1,7.95%
10,CCOC(=O)c1cc(C)n(-c2c(C)n(C)n(-c3ccccc3)c2=O)c1C,21.6%
11,CC(C)(C)CN1CCC(n2nccc2NC(=O)c2ccccc2Cl)CC1,-20.3%
12,CCOc1ccc(NC(=O)CN(C)C(=O)c2cccnc2Sc2ccccc2Cl)cc1OCC,-8.63%
13,O=[N+]([O-])c1ccc(N2CCOCC2)cc1N1CCCCC1,-5.12%
14,COc1cc2nc(-c3cccs3)oc(=O)c2cc1OC,4.77%
15,CCOC(=O)/C(C#N)=C\c1ccc(N2CCN(C)CC2)cc1,-38.2%
16,CN(Cc1ccccc1)C1CCCN(C(=O)c2ccc(Cl)s2)C1 (stereo not drawn),-30.4%
17,Cc1cc(C(=O)OCC(=O)c2ccc(Cl)c([N+](=O)[O-])c2)c2cccc(C)c2n1,6.36%
18,CC(C)CN1CCN(Cc2cnc(-c3ccc(Cl)cc3)nc2)CC1CCO (stereo not drawn),-67.2%
19,O=S(=O)(c1ccc(Cl)cc1)N1CCCN(c2ccc(C(F)(F)F)cn2)CC1,-23.3%
20,Brc1ccc(OCCCCCN2CCOCC2)cc1.O=C(O)C(=O)O,-63.8%
21,Cc1cc(S(=O)(=O)n2cnc3cc([N+](=O)[O-])ccc32)ccc1Cl,-2.69%

# Reference: article PMC4336329 (PLoS ONE, 2015)
